Assay results: PubChem BioAssay AID463187 (University of Pittsburgh Molecular Library Screening Center, 2010)
Values joined by “and” are separate entries in the source; they are usually repeats but may differ in a detail not shown here. Equal entries are not always repeated. The whole screen tested about 220,000 compounds, of which about 1,500 (0.68%) were called active.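 Rule for the calls: active = Hck-Nef kinase inhibition above about 50% (limit read from the data); inactive = inhibition below that limit.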 Shown is part of a subset that was picked to be rich in actives.

What follows are compounds tested against Tyrosine-protein kinase HCK (Homo sapiens) (UniProt P08631) (assay: inhibitors of Nef-activated human Hck kinase, primary screen, biochemical, Z-Lyte FRET, 384-well, Hck-YEEI (AID 463187;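 note: 0% = DMSO with Hck plus Nef and 100% = Hck alone without Nef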)). Conditions: Recombinant Hck-YEEI plus Nef, Z-Lyte FRET kinase assay; at 20 µM; stronger effect = higher value.
Chain of Tyrosine-protein kinase HCK (Homo sapiens) (P08631 whole entry, looked up): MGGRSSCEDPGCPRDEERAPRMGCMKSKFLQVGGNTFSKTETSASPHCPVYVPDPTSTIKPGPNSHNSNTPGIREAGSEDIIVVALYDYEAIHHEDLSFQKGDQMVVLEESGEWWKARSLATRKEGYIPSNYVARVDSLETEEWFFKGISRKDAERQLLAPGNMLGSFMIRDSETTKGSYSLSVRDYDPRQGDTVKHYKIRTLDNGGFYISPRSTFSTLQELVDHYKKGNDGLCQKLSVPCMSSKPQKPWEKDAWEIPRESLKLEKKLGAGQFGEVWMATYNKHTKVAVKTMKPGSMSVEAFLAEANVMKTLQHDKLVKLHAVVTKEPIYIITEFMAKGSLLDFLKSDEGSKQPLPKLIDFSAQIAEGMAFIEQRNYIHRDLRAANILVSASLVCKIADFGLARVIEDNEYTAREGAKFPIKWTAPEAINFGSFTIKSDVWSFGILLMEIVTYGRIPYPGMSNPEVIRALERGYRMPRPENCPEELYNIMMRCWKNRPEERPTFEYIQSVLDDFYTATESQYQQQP

SMILES	inhibition
Cc1[nH]nc(-c2ccc(OCc3cnn(-c4ccccc4)c3)cc2O)c1Oc1ccc(Cl)cc1	0.631% (inactive)
c1ccc(CSc2nnc(-c3ccco3)c(-c3ccco3)n2)cc1	61.4% (active)
Cc1ccc(CCC(=O)Nc2ncc(Cc3cc(Cl)ccc3Cl)s2)o1	6.19% (inactive)
Cc1ccc(-c2nc(SCC(=O)Nc3ccccc3OC(F)F)c3c(C)c(C(=O)O)sc3n2)cc1	98.6% (active)
CCCCCC(=O)Nc1ccc(S(=O)(=O)Nc2ccc(Cl)nn2)cc1	-1.44% (inactive)
CC(=O)Nc1ccc(Nc2c3ccccc3nc3ccccc23)cc1	12.8% (inactive)
O=[N+]([O-])c1cccc(Nc2c3ccccc3nc3ccccc23)c1	64.5% (active)
Cc1ccc(N(CC(=O)Nc2cc(C)cc(C)c2)S(=O)(=O)c2cccc3nonc23)cc1	2.67% (inactive)
CCOC(=O)N/N=C/c1cccnc1	-26.2% (inactive)
N#Cc1c(-c2cccs2)nc(SCC(=O)c2ccc(Br)cc2)[nH]c1=O	72.7% (active)
Cc1c(Cc2ccccc2)c(=O)oc2cc(OCC(N)=O)ccc12	28.6% (inactive)
COc1cccc2c1OCC(C(=O)NCc1ccc(Cl)cc1Cl)=C2	2.65% (inactive)
O=C(Nc1ccc(S(=O)(=O)Nc2nccs2)cc1)c1cc(=O)[nH]c2ccccc12	8.68% (inactive)
Cc1cc(/C=N/n2cnnc2)c(C)n1-c1cccc(C(=O)O)c1	-0.934% (inactive)
O=C(NCc1ccccc1)C1CCCN(c2nc3ccsc3c(=O)s2)C1 (stereo not drawn)	63.7% (active)
CCc1ccc(C(=O)CSc2nnc(C)c(=O)[nH]2)cc1	10.1% (inactive)
Cc1c(-c2cccc(Cl)c2)nc2ccccc2c1C(=O)OCC(=O)N(C)C1CCS(=O)(=O)C1 (stereo not drawn)	-3.32% (inactive)
COC(=O)c1ccc(OCC(O)CN(CCO)CC(O)Cn2ccc3ccccc32)cc1 (stereo not drawn)	60.4% (active)
O=C(NNC(=O)c1csc(-c2cccnc2)n1)Nc1ccc(Cl)cc1	52.2% (active)
c1ccc(-c2cc3c(NCC4COc5ccccc5O4)ncnc3s2)cc1 (stereo not drawn)	5.9% (inactive)
O=C1/C(=C/c2cccs2)CCC1C1CCCC1 (stereo not drawn)	26% (inactive)
N#Cc1c(-c2ccc(F)cc2)cc(C2CC2)nc1SCC(=O)c1cccs1	3.07% (inactive)
COc1ccc(/C=C2/C(=O)OCc3cc(OC)c(OC)cc32)c(OC)c1	1.93% (inactive)
COc1ccc(N(CC(=O)NC2CCCC2)C(=O)CS(=O)CC(=O)Nc2ccc3c(c2)OCO3)cc1 (stereo not drawn)	20.7% (inactive)

SMILES	inhibition
COC(=O)CCCC1=CC2=CC(=O)C(C)(OC(=O)c3cccs3)C(=O)C2=CN1CC1CC1 (stereo not drawn)	10.7% (inactive)
Cc1cc(/C=N/Nc2ccc([N+](=O)[O-])cn2)c(C)n1-c1cccc(C(=O)O)c1	58.6% (active)
N=c1ccn(CC(=O)NC(N)=O)c2ccccc12	0.937% (inactive)
Cc1nc2ccccc2n1CC(=O)N/N=C/c1cccnc1	24.3% (inactive)
N#C/C(=C/c1ccc(N2CCOCC2)o1)C(=O)N1CCOCC1	1.17% (inactive)
COc1ccc(Cl)cc1C(=O)NCc1cn(C)nc1C	0.825% (inactive)
CC(=O)Oc1ccc2c(C)c(CC(C)O)c(=O)oc2c1 (stereo not drawn)	81.8% (active)
O=C(N/N=C/c1ccco1)c1ccc(NC(=O)C2CC2)cc1	1.97% (inactive)
COC(=O)Cn1c(=NC(=O)c2cc(OC)c(OC)c(OC)c2)sc2cc(OC)ccc21	-1.02% (inactive)
Cc1nnc(NC(=O)CSc2nc(C3CCCCC3)nc3ccccc23)s1	-0.612% (inactive)
CCOC(=O)/C(C#N)=C/c1cn(CCC(=O)O)nc1-c1ccc(Br)cc1	20.2% (inactive)
COC(=O)C1=CN(C)C=C(C(=O)OC)C1c1ccc(Cl)cc1Cl	9.15% (inactive)
CC(C)n1c(-c2cccs2)nc2ccccc21	10.6% (inactive)
CCS(=O)(=O)C1=NSC2=NC(=O)/C(=C\c3cc(C)n(-c4cccc(OC)c4)c3C)C(=N)N21	55.1% (active)
Cc1ccc2nc(-c3ccccn3)cc(C(=O)Nc3ccc4c(c3)OCO4)c2c1	-2.84% (inactive)
Cc1nn(CC(=O)Nc2ccc(N(C)C)cc2)c(C)c1[N+](=O)[O-]	4.36% (inactive)
CCCC(=O)Nc1nc2ccc(NC(=O)c3c(F)c(F)c(OC)c(F)c3F)cc2s1	13.4% (inactive)
O=C(CCCCCNC(=O)c1ccccc1)N/N=C/c1ccccc1	9.24% (inactive)
COc1ccc(C(=O)Nc2ccc(S(=O)(=O)Nc3onc(C)c3C)cc2)cc1OC	2.01% (inactive)
CC(C)C[C@H](CO)Nc1nc(N(C)c2cccc(Cl)c2)c2ncn(C(C)C)c2n1	29.9% (inactive)
CCCn1c(=NC(C)=O)c(C(=O)OCC)cc2c(=O)n3ccccc3nc21	95.9% (active)
CS(=O)(=O)N(CC(=O)N1CCN(Cc2ccccc2)CC1)c1ccc2c(c1)OCCO2	1.45% (inactive)
CC(CNc1ccc([N+](=O)[O-])c2cccnc12)Nc1c([N+](=O)[O-])cc(C(F)(F)F)cc1[N+](=O)[O-] (stereo not drawn)	-2.43% (inactive)
Cc1cccc(C)c1NC(=O)C1(C)c2cccc[n+]2CC(=O)N1Cc1cccs1 (stereo not drawn)	16.8% (inactive)

SMILES	inhibition
Cc1c(Nc2nc3ccccc3nc2NS(=O)(=O)c2cccs2)c(=O)n(-c2ccccc2)n1C	-1.3% (inactive)
Cc1ccc2nc(/C(C#N)=C\c3ccc(OC(=O)c4cccs4)cc3)[nH]c2c1	57.1% (active)
CC(C)CNC(=O)/C=C/C(=O)O	-8.82% (inactive) and 22% (inactive)
Cc1ccc2nc(-c3ccncc3)cc(C(=O)Nc3ccc4c(c3)OCCO4)c2c1	-4.23% (inactive)
Cc1ccc(NC(=S)N2CCCC(c3ccccc3)=N2)cc1	-10% (inactive)
C=C(C)COc1ccc(-c2nc(N)ncc2-c2ccccc2OC)c(O)c1	68.8% (active)
O=C(N/N=C/c1ccc([N+](=O)[O-])o1)c1cccc(S(=O)(=O)N2CCOCC2)c1	18.1% (inactive)
O=C(Nc1ccc(S(=O)(=O)Nc2nccs2)cc1)c1cc(-c2ccncc2)nc2ccccc12	75% (active)
COc1ccc(C(=O)n2nc(-c3ccc(C)cc3)nc2N)cc1OC	-1.4% (inactive)
Cc1cc(OC(=O)c2ccccc2Cl)ccc1N1C(=O)CCC1=O	52.4% (active)
CC(=O)Nc1ccc(SCC(=O)Nc2ccccc2Oc2ccccc2)cc1	0.985% (inactive)
O=C(O)Cc1sc(-c2ccccc2)nc1-c1cccs1	-10.1% (inactive)
C=CCn1c(N)c(S(=O)(=O)c2cccs2)c2nc3ccccc3nc21	21.6% (inactive)
CCC(O)C1CCN(Cc2cn(-c3ccc(OC)cc3)nc2-c2cccc(F)c2)CC1 (stereo not drawn)	-11.2% (inactive)
CNC(=S)Nc1ccc([N+](=O)[O-])cc1	21.3% (inactive)
CCOC(=O)c1cc2c(=O)n3ccccc3nc2n(CC(C)C)c1=NC(=O)c1c(-c2c(F)cccc2Cl)noc1C	8.32% (inactive)
COc1cccc(C(=O)c2cc3ccc(O)cc3oc2=O)c1	63.1% (active)
Clc1ccccc1CSc1nnc(-c2ccco2)c(-c2ccco2)n1	21.2% (inactive)
Cc1cc(C)c2nc(-c3cccnc3)cc(C(=O)Nc3ccc(S(=O)(=O)Nc4onc(C)c4C)cc3)c2c1	62.9% (active)
COc1ccc(C2=NN(C(=O)CCC(=O)O)C(c3cccs3)C2)cc1OC (stereo not drawn)	19.1% (inactive)
CCc1ccc(NC(=O)N[C@H](C(=O)O)C(C)CC)cc1 (stereo partly drawn)	-2.07% (inactive)
C/C=C(\C)C(=O)N1CC2(CC(c3cccc(NC(=O)CCCCC)c3)=NO2)C[C@@H]1C(N)=O (stereo partly drawn)	35.8% (inactive)
CC(=O)c1cccc(NC(=O)c2ccncc2)c1	-1.38% (inactive)
Cn1cnnc1Sc1ccc(CN2CCN(C3CCCC3)C(CCO)C2)o1 (stereo not drawn)	-5.92% (inactive)

SMILES	inhibition
CCOC(=O)c1sc(-c2cccc([N+](=O)[O-])c2)cc1N	22% (inactive)
O=C(Nc1ccc(Cl)cc1)Nc1ccc(Oc2cccnc2)nc1	-9.14% (inactive)
O=C(NNC(=O)c1ccc(Cl)cc1Cl)c1cccs1	22.7% (inactive)
CCS(=O)(=O)c1ccc2c(c1)N(S(=O)(=O)c1ccccc1)CC(C(=O)O)O2 (stereo not drawn)	1.06% (inactive)
FC(F)(F)c1ccc(CN2C[C@@H]3C(c4ccccc4)C4(c5ccccc5)CC3(C4)[C@H]2c2ccccc2)cc1 (stereo partly drawn)	17.4% (inactive)
CN(C)CC(C)(C)CNC(=O)c1cc(Br)cc(Br)c1O	21.9% (inactive)
CC1CN(S(=O)(=O)c2ccccc2)C(C)CN1S(=O)(=O)c1ccccc1 (stereo not drawn)	2.18% (inactive)
Cc1ccc2nc(-c3ccncc3)cc(C(=O)Nc3ccc(OC(F)F)cc3)c2c1	53.4% (active)
Cc1ccc(S(=O)(=O)c2c(N)n(C)c3nc4ccccc4nc23)cc1	52.7% (active)
CC(C)OC(=O)Cn1nc(C(F)(F)F)c2c1CCCC2	22.4% (inactive)
CC1CCCN(CC(O)COc2ccc3c(c2)OCO3)C1 (stereo not drawn)	18.9% (inactive)
Cc1nn(Cc2ccc(C(=O)N3N=C(C(F)F)CC3(O)C(F)F)cc2)c(C)c1[N+](=O)[O-] (stereo not drawn)	-2.69% (inactive)
O=C1c2ccccc2S(=O)(=O)N1CC(O)Cn1c2ccccc2c2ccccc21 (stereo not drawn)	0.294% (inactive)
Cc1cc(NC(=O)CN2C(=O)NC(CCc3ccccc3)C2=O)no1 (stereo not drawn)	-23.9% (inactive)
COc1cc(N=Cc2c(O)[nH]c3ccccc23)cc(OC)c1OC	34.4% (inactive)
Cc1cc(C)cc(C(=O)NC(=S)Nc2ccc3[nH]c(=O)[nH]c3c2)c1	2.61% (inactive)
O=C(COc1ccccc1F)NNC(=O)c1ccc(N2CCCCC2)c([N+](=O)[O-])c1	2.35% (inactive)
Cc1ccc(OCCCC(=O)NC(C)c2ccccc2)c(C)c1 (stereo not drawn)	-1.04% (inactive)
Cc1cc(C)c2c(n1)nn1c(-n3ccnc3)cc(C)nc21	5.47% (inactive)
COc1cccc(Nc2nnc(SCC(=O)N3CC(=O)Nc4ccccc43)s2)c1	36.9% (inactive)
Cc1onc(C(=O)NN)c1C(=O)N1CCN(C(c2ccccc2)c2ccccc2)CC1	16.6% (inactive)
